# An excerpt weighted towards active compounds, which were near 11% of everything screened.
# VACV Venus inh: inhibitors of vaccinia virus (Venus reporter). Vaccinia virus Venus reporter expression, fluorescence. Potency, µM (doses to about 36.5 µM), without a hit: at the top dose activity change, negative = inhibition, usual class: inhibitors. 0.46% of 330,000 active. AID 720580; calls by dose curve; tested in A549 cells; further: on the % scale 0 is the no-effect control and ±100 the full control effect; nearly all actives have a fitted effect of over 30% in size
# Pf growth 96h: P. falciparum growth inhibition at 96 hours | 6.9% of 320,000 active | P. falciparum luciferase reporter growth, 96 h | Potency, µM (highest dose often 28.7 µM), for the others: at the top dose activity change, negative = inhibition, actives largely listed as inhibitors | AID 504834; further: on the % scale 0 is the no-effect control and ±100 the full control effect
#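 96 h incubation, 37 C, 5% CO2, of luciferase-reporter P. falciparum-infected RBCs (2% hematocrit, 0.05% parasitemia final) with test compounds; endpoint luminescence.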
# HCV inh: blocks hepatitis C virus | Huh7.5.1 HCVcc-Cre infection, luciferase reporter, 44 h | Potency, µM (highest dose often 41.8 µM), for the others: at the top dose activity change, negative = inhibition, actives largely listed as inhibitors | 3.4% of 340,000 active; further: on the % scale 0 is the no-effect control and ±100 the full control effect
#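 1,000 cells/well; 4 h culture; + compound; + HCVcc-Cre (~0.5 moi); 44 h; luciferase substrate, RT 15 min; read 15 sec.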
# Vaccinia mCherry: inhibitors of vaccinia virus infection (mCherry reporter signal); Vaccinia virus mCherry reporter infection, fluorescence; Potency, µM (highest dose often 36.5 µM), for the others: at the top dose activity change, negative = inhibition, usual class: inhibitors; 0.63% of 310,000 active; calls by dose curve; tested in A549 cells; further: on the % scale 0 is the no-effect control and ±100 the full control effect; nearly all actives have a fitted effect of over 35% in size
# Pf growth 48h: inhibits P. falciparum growth in the first generation, 48 h. 5.9% of 310,000 active. Potency, µM (series often up to 28.7 µM), without a hit: at the top dose activity change, negative = inhibition, usual class: inhibitors. P. falciparum luciferase growth in erythrocytes, 48 h; further: on the % scale 0 is the no-effect control and ±100 the full control effect
#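 Erythrocytes infected with P. falciparum carrying an integrated firefly luciferase reporter (2% hematocrit, 0.1% parasitemia final) were exposed to compounds in RPMI 1640 with 0.5% Albumax at 37 C, 5% CO2. Growth inhibition was scored as reduced luminescence.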
# NS1 function inh: influenza NS1 inhibition; Potency, µM (titrated, usually from 46.1 µM), for inactives: at the highest dose activity, positive = more growth; 0.4% of 270,000 active; calls by dose curve; further: actives are rising curves; nearly all actives have a fitted effect of over 50% in size
#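 Compounds were scored for reversing the slow growth caused by influenza A NS1 in S. cerevisiae, measured by optical density at 600 nm. Assay medium contained 2% galactose at pH 6.0; NS1-free yeast of the same strain were the positive control.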
# Numbers without * were called inactive; i = inactive; ? = inconclusive; / = not tested or not shown; [ ] = remark or other dose. Unless noted, the call rests on the fitted dose curve; in most records, active means well fitted inhibition curve with a large enough effect; inconclusive means small, poorly fitted or top-dose-only effect, or another doubt; inactive means no such curve, though single readings can be large or run the other way. Potency means the concentration at half of the fitted maximal effect.
SMILES,VACV Venus inh,Pf growth 96h,HCV inh,Vaccinia mCherry,Pf growth 48h,NS1 function inh
O=C(COc1ccc(S(=O)(=O)N2CCOCC2)cc1)N1CCN(Cc2ccc3c(c2)OCO3)CC1,/,?,?,/,/,-6.0%
CCOc1cc(C=C(C(=O)OC)C(=O)OC)ccc1OCc1ccc([N+](=O)[O-])cc1,10µM*,-2.6%,7.94µM*,/,?,3.4%
CC(=O)OCCNc1nc(-c2ccccc2)nc2ccccc12,/,10.7%,10µM*,/,-15.8%,-7.2%
CC(=O)Nc1ccc(S(=O)(=O)N2CCN=C2SCc2cccc(C)c2)cc1,-22.3%,?,?,-24.2%,-10.0%,-37.6%
Cc1cc(OC(=O)c2ccc(S(=O)(=O)N3CCCCC3)cc2)c([N+](=O)[O-])c(=O)[nH]1,-18.2%,30.3%,17.6%,-1.7%,-7.0%,/
Cc1cc(C)cc(Nc2cnn(C34CC5CC(CC(CC(=O)O)(C5)C3)C4)c(=O)c2Cl)c1,-2.2%,/,3.4%,-12.7%,?,18.4%
Cc1cccc(NS(=O)(=O)c2cccc3cccnc23)n1,-0.8%,1.65µM*,11.8%,6.3%,8.0%,-2.6%
CC1(C)CN=C(Nc2ccc(F)c(Cl)c2)S1,/,?,-4.1%,/,?,3.1%
COc1cc2c(cc1OC)C1(CCCC1)CNC2c1ccc([N+](=O)[O-])cc1 (configuration not stated),-4.0%,?,-7.8%,-11.2%,?,/
Nc1[nH]n(-c2c(Cl)cc(Cl)cc2Cl)c(=O)c1N=Nc1ccc(S(=O)(=O)Nc2ncccn2)cc1,/,/,-5.5%,/,/,/
CCOc1ccc(CC(=O)C2=C(N3CCOCC3)CC(C)(C)CC2=O)cc1OCC,-3.9%,6.57µM*,21.0%,2.5%,-14.1%,/
Cc1ccc(C)c(CSc2nnc(-c3cccnc3)o2)c1,-22.0%,13.1µM*,/,-20.9%,?,-69.2%
Cc1cc2n(n1)C(c1cccs1)Nc1ccccc1-2 (configuration not stated),-16.4%,/,2.82µM*,-16.8%,-4.2%,-0.1%
O=c1n(Cc2ccccc2)nc2n1-c1cc(Cl)ccc1OC2,-11.7%,/,/,-2.9%,/,/
O=C(O)CCCCCNc1nc(-c2ccccc2)nc2ccccc12,/,-28.6%,-2.2%,/,-22.5%,1.8%
Cc1cccc(CSc2ccc(S(=O)(=O)N3CCCC3)cn2)c1,/,6.57µM*,?,/,?,/
O=C(NC(Cc1ccccc1)C(=O)O)/C(=C/c1cccc([N+](=O)[O-])c1)NC(=O)c1cccc(Br)c1 (configuration not stated),-3.1%,?,4.2%,-3.6%,12.8%,?
O=C(CN1CC(c2ccccc2)CC1=O)NCc1ccc(F)cc1 (configuration not stated),/,4.15µM*,0.3%[8.37 µM],/,20.6%,-3.7%
COC(=O)C1=C(N)OC2=C(C(=O)CCC2)C1c1ccc2c(c1)OCO2 (configuration not stated),/,-15.2%,7.4%,/,20.1%,-6.3%
COC(=O)c1sc2nc(SCc3cccc(F)c3)n(N)c(=O)c2c1C,-7.9%,-13.5%,-2.4%,-10.4%,-1.4%,7.2%
COc1cc(/C=C(\NC(C)=O)C(=O)Nc2ccc(NC(C)=O)cc2)ccc1OC(C)=O,-12.6%,45.1%,0.8%,-6.6%,0.7%,10.5%
CC(C)(C)c1csc(NC(=O)c2c(F)c(F)c(F)c(F)c2F)n1,/,0.2%,-20.7%,/,-8.2%,-78.3%
O=C(Cc1cccs1)Nc1cccc(C(=O)Nc2ccc(C(=O)O)cc2)c1,-11.3%,0.0%,-14.5%,2.2%,-13.1%,2.3%
CSc1ccc(CNC(=O)C2CCN(c3nnc(-n4cccc4CNc4ccc(C)cc4)s3)CC2)cc1,-27.8%,/,/,i,/,/
NC(=O)CC(NC(=O)Cc1ccc(Br)cc1)c1ccc(NCc2ccc(F)cc2)c([N+](=O)[O-])c1 (configuration not stated),-10.7%,-2.9%,11.2µM*,-0.3%,?,?
SMILES,VACV Venus inh,Pf growth 96h,HCV inh,Vaccinia mCherry,Pf growth 48h,NS1 function inh
CCOC(=O)c1cn(-c2ccc(F)c(F)c2F)c2c(F)c(F)c(F)cc2c1=O,/,/,-3.8%,/,0.8%,12.3%
O=C(Nc1ccccc1Cl)OC1CN2CCC1CC2 (configuration not stated),-11.8%[7.34 µM],14.4%,-15.2%,-8.5%[7.34 µM],?,2.8%
CCOC(=O)C1(Cc2ccccc2)CCN(Cc2cccc(OC)c2O)CC1,-11.9%,10.4µM*,?,-19.8%,?,-1.3%
O=C(c1ccc(Cl)cc1)N1CCN(c2ccc([N+](=O)[O-])c(NCc3cccnc3)c2)CC1,?,/,?,-25.5%,/,/
COc1cc(CNc2cccc3[nH]c(C(F)(F)F)nc23)cc(OC)c1,/,23.7%,11.2µM*,/,2.08µM*,?
CCN=C1S/C(=C/c2ccc(-c3ccc(Cl)cc3C(=O)O)o2)C(=O)N1CC,-1.2%,32.5%,15.7%,-1.6%,10.6%[0.00184 µM],5.4%
COc1ccc(C(C)=O)cc1CSCC(=O)O,-4.6%,75.1%,11.2%,-3.1%,5.7%,/
CC(=O)O[C@]1(C(C)=O)CC[C@H]2[C@@H]3C[C@H](C)C4=CC(=O)CC[C@]4(C)[C@H]3CC[C@@]21C,-21.0%,11.7µM*,?,-6.1%,13.1µM*,-36.3%
Oc1c(N=NC(=S)Nc2ccccc2F)c2ccccc2n1Cc1ccc(Cl)cc1,/,71.3%,?,/,2.33µM*,/
C=C1C(=O)c2sccc2C(c2ccc(OC)c(OC)c2)C1COC(C)=O (configuration not stated),7.08µM*,/,1.41µM*,5.01µM*,/,/
CC[N+](CC)(CC#CCO)CC#Cc1ccccc1,-11.9%,10.4µM*,11.7%,i,?,/
Cc1ccc(C(C)NC(=O)CSc2ccc(S(=O)(=O)N3CCOCC3)cn2)cc1C (configuration not stated),-29.2%,?,-4.3%,-22.4%,11.7µM*,/
CCc1ccc(CNCCc2ccc(F)cc2)cc1,-27.4%,-22.2%,?,-8.1%,19.7%,6.7%
O=C(NCC1CCCO1)c1ccccc1-c1nc(-c2ccc(Cl)cc2)no1 (configuration not stated),-17.7%,8.1%,?,?,30.9%,-3.9%
O=S(=O)(c1ccccc1)N1CCC(O)(CSc2ccc(Cl)cc2)CC1,-18.6%,-2.0%,3.55µM*,-26.9%,7.4%,-34.4%
CCC(C)NC(=O)CSc1nnc(-c2cc(OC)c(OC)c(OC)c2)c(-c2cc(OC)c(OC)c(OC)c2)n1 (configuration not stated),-13.7%,13.6%,-1.0%,-14.1%,10.4µM*,-0.2%
O=C(Nc1ccccc1N1CCN(c2ccc(F)cc2)CC1)C1CCCCC1,-4.8%,83.6%,-5.1%,-5.5%,?,-11.6%
NNc1nnc2c3cc(F)ccc3n(Cc3ccccc3)c2n1,-15.5%[7.34 µM],3.29µM*,?,-28.7%[7.34 µM],1.47µM*,-0.6%

# High-throughput results: PubChem BioAssay, National Center for Advancing Translational Sciences (NCATS)
